About 14,000 (4.5%) of roughly 310,000 compounds showed an effect of 50% or more. The effect is printed as a negative number. Many of the other results were omitted from the sample, so strong results are more common in it than they were.
target: human ether-à-go-go-related gene (hERG) potassium channel (human, UniProt Q12809); experiment: primary screen, population patch clamp on CHO cells stably expressing hERG; higher = less effect of the substance
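Note: peak tail current of the secondary pulse compared with the same well before compound.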

Chain of human ether-à-go-go-related gene (hERG) potassium channel (Q12809 whole entry, looked up): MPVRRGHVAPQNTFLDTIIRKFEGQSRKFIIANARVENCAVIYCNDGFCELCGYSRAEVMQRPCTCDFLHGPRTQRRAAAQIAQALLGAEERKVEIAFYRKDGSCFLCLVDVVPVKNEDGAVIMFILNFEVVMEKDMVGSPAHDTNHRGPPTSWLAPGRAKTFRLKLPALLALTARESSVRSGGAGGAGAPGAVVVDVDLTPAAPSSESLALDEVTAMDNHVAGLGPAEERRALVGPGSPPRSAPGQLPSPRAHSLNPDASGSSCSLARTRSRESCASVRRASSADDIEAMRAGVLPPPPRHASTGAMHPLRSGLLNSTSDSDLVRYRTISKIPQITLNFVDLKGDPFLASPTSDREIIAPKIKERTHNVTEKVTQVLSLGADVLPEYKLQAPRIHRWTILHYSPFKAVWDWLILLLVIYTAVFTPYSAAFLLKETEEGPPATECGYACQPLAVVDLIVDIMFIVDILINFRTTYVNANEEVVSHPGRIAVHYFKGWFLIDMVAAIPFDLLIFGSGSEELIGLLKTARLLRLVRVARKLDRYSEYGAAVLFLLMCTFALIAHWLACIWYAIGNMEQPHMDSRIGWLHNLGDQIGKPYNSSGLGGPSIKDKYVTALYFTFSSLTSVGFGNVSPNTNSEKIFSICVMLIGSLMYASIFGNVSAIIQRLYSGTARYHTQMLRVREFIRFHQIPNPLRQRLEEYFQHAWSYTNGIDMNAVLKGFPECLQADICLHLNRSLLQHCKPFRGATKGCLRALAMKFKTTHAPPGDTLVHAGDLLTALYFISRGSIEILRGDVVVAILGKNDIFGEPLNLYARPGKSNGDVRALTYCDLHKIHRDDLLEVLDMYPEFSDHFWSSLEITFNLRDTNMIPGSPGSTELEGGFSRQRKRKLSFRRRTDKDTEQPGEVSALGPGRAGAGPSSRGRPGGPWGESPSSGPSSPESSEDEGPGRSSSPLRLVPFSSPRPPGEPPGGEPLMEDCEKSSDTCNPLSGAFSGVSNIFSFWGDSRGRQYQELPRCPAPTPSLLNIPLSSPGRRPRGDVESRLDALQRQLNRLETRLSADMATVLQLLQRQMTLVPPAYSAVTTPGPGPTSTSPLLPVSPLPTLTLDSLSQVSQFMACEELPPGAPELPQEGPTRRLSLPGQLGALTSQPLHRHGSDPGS

Row | Structure (SMILES) | hERG current change (%, negative = inhibition) at 10uM [%]
1 | Cc1nn(CC(=O)NCc2ccc(C(=O)O)cc2)c(C)c1[N+](=O)[O-] | 21.5
2 | COc1cc([C@@H]2C[C@H]3CN(c4ccccc4)C(=O)[C@]34CCCN24)cc(OC)c1OC | -32
3 | C[n+]1c2n(c3ccccc31)N=C(c1ccc(Br)cc1)CS2.[Br-] | -69.5
4 | COc1ccc(C(=O)CCC(=O)N2CCN(c3ccccc3)CC2)cc1 | -9.62
5 | CC1(C)Cc2nc(N3CCOCC3)c(C#N)cc2CO1 | 7.25
6 | O=C(NCC1CCCO1)c1cccc(Oc2c(Cl)cccc2[N+](=O)[O-])c1 (stereo not drawn) | -0.562
7 | CCC(C)(C(=O)NC1CCCCC1)N(CC1CCCO1)C(=O)CNC(=O)c1ccccc1 (stereo not drawn) | 6.13
8 | COc1ccc(CN2CCCC(CO)(Cc3ccc(F)cc3)C2)cc1C (stereo not drawn) | -47.7
9 | CCC(=O)Nc1cc(Cl)ccc1N1CCN(C(=O)CC)CC1 | -24.9
10 | CSc1ncccc1C(=O)OCC(=O)Nc1cc(C(F)(F)F)ccc1N1CCOCC1 | -20.2
11 | CCN(CC)CCCNC(=O)c1cc(Cl)c(NC(=O)C2=C(C)OCCS2)cc1OC | -61.5
12 | COc1cccc2sc(N(CCN(C)C)C(=O)c3ccc4c(c3)CCCC4)nc12.Cl | -66.7
13 | COC(=O)c1cccc(NC(=O)C23CC4CC(C2)CC(n2cncn2)(C4)C3)c1 | -25.4
14 | O=C1CC(N2CCN(c3ccc(F)cc3)CC2)C(=O)N1Cc1cccs1 (stereo not drawn) | -42.5
15 | Cc1ccc(C(=O)Nc2ccc(N3CCN(C(=O)c4cccs4)CC3)cc2)c(Cl)c1 | -5.13
16 | O=C(CN1CCN(Cc2ccc(Cl)cc2)CC1)N/N=C/c1c[nH]c2ccccc12 | -52.9
17 | CC(=O)C(Sc1ccc2nnc(-c3cccnc3)n2n1)C(C)=O | -2.29
18 | Cc1ccc(S(=O)(=O)N2CCN(C(=O)Cc3ccccc3)CC2)cc1C | -2.97
19 | COc1cccc2c(=O)c3c([nH]c12)OC(C)(C)C3 | 13
20 | CCc1ccc(OCC(=O)NCC(c2ccc(Cl)cc2)N2CCCCC2)cc1 (stereo not drawn) | -6.4
21 | O=S(=O)(NCC(c1cccnc1)N1CCN(c2ccccc2F)CC1)c1cccs1 (stereo not drawn) | -60.5
22 | CSc1nnc2c(n1)OC(c1ccccn1)N(C(C)=O)c1ccccc1-2 (stereo not drawn) | 1.42

Row | Structure (SMILES) | hERG current change (%, negative = inhibition) at 10uM [%]
23 | C=CCOc1ccccc1CN1CCC(Oc2cc(C(=O)NC3CC3)ccc2OC)CC1 | -72.2
24 | Cc1cc(NC(=O)/C=C/c2cccc(Cl)c2)n(-c2nc3ccccc3[nH]2)n1 | -1.83
25 | COc1ccc(CNCc2ccc(C(F)(F)F)cc2)cc1OC.O=C(O)C(=O)O | 6.54
26 | Cc1ccc(C(O)(C(=O)NNS(=O)(=O)c2ccc(C)cc2)c2ccc(C)cc2)cc1 | -5.55
27 | O=C(CCc1ccccc1)Nc1cc2c(cc1Cl)OCCO2 | -7.19
28 | Cc1ccc(-n2c(SCC(N)=O)nnc2-c2ccc(S(=O)(=O)N3CCCCC3)cc2)c(C)c1 | -52.7
29 | Cc1ccc(CNC(=O)C2CCCN2C(=O)Nc2ccccc2)cc1 (stereo not drawn) | -8.61
30 | Cc1ccc(C(=O)NC(=S)Nc2ccccc2C(F)(F)F)cc1 | 16.3
31 | O=C(NCCN1C(=O)S/C(=C\c2cccnc2)C1=O)c1ccc([N+](=O)[O-])s1 | 5.15
32 | COc1cc(OC)c(N(C)C(=O)c2cc3c(s2)-c2ccccc2S(=O)(=O)C3)cc1Cl | -13.2
33 | CCOC(=O)N1CCN(C(=O)CN(c2cccc(C(F)(F)F)c2)S(=O)(=O)c2ccccc2)CC1 | -43.6
34 | CCOC(=O)C1(Cc2cccc(OC)c2)CCN(Cc2ccc(OC)c(O)c2)CC1 | -77.9
35 | Cc1nc2c(-c3ccc(F)cc3)c(C)nn2c(C)c1CCC(=O)N1CCC(Cc2ccccc2)CC1 | -21.2
36 | CCCCc1ncc(CN2CCC(n3nccc3NC(=O)c3ccccc3Cl)CC2)[nH]1 | -40.3
37 | Cc1cc(Cl)ccc1C(=O)C1CCCN(C(=O)CCN2CCCO2)C1 (stereo not drawn) | -1.54
38 | O=C(O)CCc1nc2cccnc2n1Cc1ccccc1 | -24.6
39 | O=C(CSc1nc2ccccc2c(=O)n1CCCN1CCOCC1)c1c[nH]c2ccccc12 | -54
40 | Cc1ccc(CNc2oc(COc3ccccc3Cl)nc2C#N)cc1 | 13.2
41 | CCn1c(SCC(=O)N2CCN(c3ccc(Cl)cc3)CC2)nc2ccccc2c1=O | 8.79
42 | CN(Cc1c(C(=O)N/N=C/c2ccccc2)nnn1-c1nonc1N)C1CCCCC1 | 8.4
43 | COc1ccc(OCC(=O)NS(=O)(=O)c2ccccc2)cc1 | 15.3
44 | COC(=O)c1sc(SC)c2c1CC(C)(C)C/C2=N/O | 10.6

Row | Structure (SMILES) | hERG current change (%, negative = inhibition) at 10uM [%]
45 | O.[I-].c1ccc2[nH]c(-c3cc[nH+]c4ccccc34)nc2c1 | -12.6
46 | Cc1cc2nc3n(c2cc1C)CC1CC(C(=O)NCC2CC2)N(C)C31 (stereo not drawn) | -1.83
47 | COC(=O)c1cc(S(=O)(=O)NCC2CCN(CCc3cccs3)CC2)c[nH]1 | -51.1
48 | Cc1ccc(CN2CC(C(=O)NCCC3=CCCCC3)CC2=O)cc1 (stereo not drawn) | -19.6
49 | Cc1cc(C)cc(NC(=O)C(NCC2CCCO2)c2ccccc2)c1.O=C(O)C(=O)O (stereo not drawn) | -35.5
50 | CC(C)(C)NC(=O)CN(CCN1CCOCC1)C(=O)CNS(=O)(=O)c1ccccc1 | 19.4
51 | COc1cccc(CNC(=O)CCC2CCCN(C(=O)c3ccc(F)c(Cl)c3)C2)c1 (stereo not drawn) | -16.6
52 | CN1C(=S)SC(/[N+]([O-])=C\c2ccccc2)C1(C)C (stereo not drawn) | -15.4
53 | CCCNCC1C(Oc2ccc(Cl)cc2)C(=O)N1c1ccccc1C (stereo not drawn) | -48.6
54 | O=C(O)c1c(NC(=O)c2cccc3ccccc23)sc2c1CCC2 | 5.11
55 | COc1ccc(C(=O)C2CCCN(C(=O)c3cc(C(C)C)no3)C2)cc1F (stereo not drawn) | -56.9
56 | CC(=O)c1c(C)nc(-c2ccc(Cl)cc2)nc1NC(=O)C(C)C | -9.25
57 | CN1CC(C(=O)c2cccc(C(F)(F)F)c2)C(c2ccc(Cl)cc2)C1 (stereo not drawn) | -20
58 | CN(Cc1cccc(Cl)c1)C(=O)C1CCN(C(=O)Nc2ccccc2)CC1 | -55.9
59 | Cc1c(C(=O)N2CCN(c3ccc(F)cc3)CC2)sc2ncnc(N3CCN(c4ccccn4)CC3)c12 | -65.1
60 | COc1ccc(/C=N/Nc2nc(-c3cccnc3)nc3ccccc23)cc1OC | -22.2
61 | Cc1ccc2nc(COc3ccc(N(C)S(=O)(=O)c4ccccc4)cc3)cc(=O)n2c1 | -56
62 | CN(C)c1ccc(/C=N/NC(=O)c2ccco2)cc1 | 1
63 | C[C@@H](NCCc1ccc(O)cc1)[C@@H](O)c1ccc(O)cc1.Cl | -11.5
64 | CCCC(=O)Nc1nnc(-c2ccco2)s1 | 2.55
65 | O=C1CC(c2ccccc2)CC(O)=C1C=NCCc1ccccc1 (stereo not drawn) | 6.57
66 | COc1ccc(-n2c(SCC(=O)Nc3cccc(C(=O)O)c3)nnc2-c2ccco2)cc1 | 17.7

Row | Structure (SMILES) | hERG current change (%, negative = inhibition) at 10uM [%]
67 | O=C1OC(CO)CN1Cc1ccccc1 (stereo not drawn) | 12.3
68 | COc1ccc(-n2nnc3c(SCC(=O)Nc4ccccc4F)ncnc32)cc1 | 18.9
69 | N#Cc1nc(COc2ccc(Cl)cc2)oc1N1CCCC1 | -38.9
70 | CCOC(=O)c1c(C)cc(C)n2c1nc1ccccc12 | -38.8
71 | C=CCc1ccccc1OCC(O)CN1CCN(CCO)CC1.Cl (stereo not drawn) | 11.3
72 | Fc1cc(F)c2nc(Nc3nc4cc5c(cc4s3)OCO5)sc2c1 | 15.2
73 | O=C(CN1CCN(c2ccc(Cl)cc2)CC1)Nc1ccc(F)c(F)c1 | -18.7
74 | Cc1nc2ncnn2c(N2CCCC(C(=O)Nc3ccccc3Br)C2)c1C (stereo not drawn) | -60.2
75 | O=[N+]([O-])c1ccccc1CNC1CCCc2ccccc21 (stereo not drawn) | -5.95
76 | Cc1ccccc1N1C(=O)C(Oc2ccc(Cl)cc2)C1CNC(C)(C)C (stereo not drawn) | -39.5
77 | O=C(N/N=C/c1ccco1)C1CC1c1ccccc1 (stereo not drawn) | -4.18
78 | N#Cc1ccc(S(=O)(=O)N2CCC(N3CCCCC3)CC2)cc1 | -58.3
79 | Cn1c(CN2CCOCC2)nc2cc(NC(=O)COc3ccccc3)ccc21 | -0.505
80 | CN1CCN(S(=O)(=O)c2ccc(Cl)c3ccccc23)CC1 | -1.62
81 | CCc1cccc(C)c1NC(=O)Cn1nc(C)n2cccc2c1=O | 22.9
82 | CC(C)CC(COCc1ccc(C(F)(F)F)cc1)N1CCN(C(=O)c2ccc(C(F)(F)F)cc2)CCC1=O (stereo not drawn) | -16.7
83 | CCOC(=O)C1(CCOc2ccccc2)CCN(Cc2cc(OC)c(O)cc2Cl)CC1 | -69.2
84 | COc1c(C)cc(C(=O)C2CCCN(Cc3cccc(O)c3)C2)cc1C (stereo not drawn) | -23.9
85 | N#C/C(=C\c1ccc(-c2cccc([N+](=O)[O-])c2)o1)C(=O)NCCN1CCOCC1 | -47.2
86 | CC(=O)C1=C(O)C(=O)N(c2ccc(Br)cn2)C1c1ccccc1F (stereo not drawn) | 10.6
87 | Cl.Nc1ncnc2sc3c(c12)CCNC3 | 25.4

— paper PMC4336329 (PLoS ONE, 2015)
